Where “and” joins values, the source holds several entries; their conditions need not be identical. Equal values may be shown once. About 2,000 (36%) of roughly 5,500 compounds were called active. Roughly 18% stayed inconclusive and do not appear here. No stated cut-off is given here; in the data, active means normalized growth mostly below about 0.91 (no sharp cut-off); inconclusive means no clear call, values can overlap the other calls; inactive means mostly above about 0.92. The list shows a part of the results.
Assay: chemical genetic growth profiling, strain panel (AID 1159580);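 further: tested at 20 µM; growth read once vehicle control cultures reached saturation at 30 °C; 1 = growth at the plate median or of vehicle wells; lower values mean less growth of the strain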
Details: S. cerevisiae deletion strains, growth OD

Measured: normalized growth

C[C@H](COc1ccccc1)N[C@H](C)[C@H](O)c1ccc(O)cc1
inactive: locus YAL021C, strain ccr4, hits give low values 0.964 | locus YAL026C, strain drs2, hits give low values 0.974 | locus YAL030W, strain snc1, hits give low values 0.999 | locus YBL061C, strain skt5, hits give low values 1.01 | locus YBR009C, strain hhf1, hits give low values 1 | locus YBR021W, strain FUR4, hits give low values 0.986 | locus YBR023C, strain chs3, hits give low values 0.981 | locus YBR171W, strain sec66, hits give low values 0.997 | locus YBR229C, strain ROT2, hits give low values 0.995 | locus YBR231C, strain swc5, hits give low values 0.988 | locus YBR279W, strain paf1, hits give low values 0.982 | locus YCL011C, strain gbp2, hits give low values 1 | locus YCL016C, strain dcc1, hits give low values 0.979 | locus YCL029C, strain bik1, hits give low values 0.996 | locus YCL061C, strain MRC1, hits give low values 0.986 | locus YCL069W, strain vba3, hits give low values 0.997 | locus YCR088W, strain abp1, hits give low values 0.998 | locus YDL005C, strain med2, hits give low values 0.999 | locus YDL035C, strain GPR1, hits give low values 1.03 | locus YDL040C, strain nat1, hits give low values 0.994 | locus YDL074C, strain BRE1, hits give low values 1.03 | locus YDL101C, strain DUN1, hits give low values 1 | locus YDL185W, strain tfp1, hits give low values 0.992 | locus YDL192W, strain arf1, hits give low values 0.998 | locus YDR001C, strain nth1, hits give low values 0.992 | locus YDR069C, strain doa4, hits give low values 0.998 | locus YDR101C, strain arx1, hits give low values 1.01 | locus YDR137W, strain rgp1, hits give low values 0.963 | locus YDR150W, strain NUM1, hits give low values 1 | locus YDR159W, strain sac3, hits give low values 0.99 | locus YDR162C, strain NBP2, hits give low values 1 | locus YDR195W, strain ref2 0.993 | locus YDR297W, strain sur2, hits give low values 0.99 | locus YDR318W, strain mcm21, hits give low values 0.994 | locus YDR334W, strain swr1, hits give low values 0.996 | locus YDR335W, strain msn5, hits give low values 1 | locus YDR388W, hits give low values 0.997 | locus YDR392W, strain spt3, hits give low values 0.952 | locus YDR502C, strain sam2, hits give low values 1.01 | locus YEL003W, strain gim4, hits give low values 1 | locus YEL037C, strain rad23, hits give low values 0.997 | locus YEL061C, strain CIN8 (second series), hits give low values 0.996 | locus YEL061C, strain CIN8, hits give low values 1 | locus YER015W, strain faa2, hits give low values 1 | locus YER016W, strain bim1, hits give low values 1.01 | locus YER110C, hits give low values 0.975 | locus YER111C, strain swi4, hits give low values 0.988 | locus YER155C, strain BEM2 (second series), hits give low values 0.983 | locus YER155C, strain BEM2, hits give low values 0.986 | locus YER167W, strain BCK2, hits give low values 0.985 | locus YFR010W, strain ubp6, hits give low values 0.996 | locus YGL078C, strain dbp3, hits give low values 0.98 | locus YGL086W, strain mad1, hits give low values 1.01 | locus YGL167C, strain pmr1, hits give low values 1 | locus YGL173C, strain kem1, hits give low values 1 | locus YGL227W, strain vid30, hits give low values 0.986 | locus YGL240W, strain doc1, hits give low values 0.988 | locus YGL248W, strain PDE1, hits give low values 0.993 | locus YGL253W, strain hxk2, hits give low values 1.01 | locus YGR078C, strain PAC10, hits give low values 1.01 | locus YGR135W, strain pre9, hits give low values 0.942 | locus YGR252W, strain gcn5, hits give low values 0.988 | locus YHR013C, strain ard1, hits give low values 0.969 | locus YHR027C, strain rpn1, hits give low values 0.997 | locus YHR030C, strain SLT2, hits give low values 0.993 and 1 | locus YHR079C, strain IRE1 (second series), hits give low values 0.991 | locus YHR079C, strain IRE1, hits give low values 0.985 | locus YHR094C, strain hxt1, hits give low values 0.974 | locus YHR129C, strain ARP1, hits give low values 0.992 | locus YHR142W, strain chs7, hits give low values 1 | locus YHR200W, strain rpn10, hits give low values 0.992 | locus YIL066C, strain RNR3, hits give low values 0.987 | locus YIL073C, strain SPO22, hits give low values 0.977 | locus YIL125W, strain kgd1, hits give low values 1 | locus YIR030C, strain dcg1, hits give low values 0.993 | locus YJL092W, strain hpr5, hits give low values 0.992 | locus YJL095W, strain BCK1 (second series), hits give low values 0.998 | locus YJL095W, strain BCK1, hits give low values 0.965 and 1 | locus YJL115W, strain asf1, hits give low values 0.996 | locus YJL129C, strain trk1, hits give low values 0.993 | locus YJL134W, strain LCB3, hits give low values 0.991 | locus YJL154C, strain vps35, hits give low values 0.998 | locus YJL164C, strain tpk1, hits give low values 0.996 | locus YJL166W, strain qcr8, hits give low values 0.989 | locus YJL168C, strain set2, hits give low values 0.99 | locus YJL187C, strain SWE1 (second series), hits give low values 0.985 | locus YJL187C, strain SWE1, hits give low values 1.01
